“And” between values parts separate entries of the source, which are not always exact repeats. Identical values can stand only once.

The values below come from ChEMBL document CHEMBL1961873, “Compounds: GSK PKIS; Assays: Nanosyn kinase panel” (2012).
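Further: reported figures are mean TTK inhibition at 1 µM.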

The assay deals with T1, Dual specificity protein kinase TTK (Homo sapiens) (UniProt P33981).
T1 sequence (whole entry): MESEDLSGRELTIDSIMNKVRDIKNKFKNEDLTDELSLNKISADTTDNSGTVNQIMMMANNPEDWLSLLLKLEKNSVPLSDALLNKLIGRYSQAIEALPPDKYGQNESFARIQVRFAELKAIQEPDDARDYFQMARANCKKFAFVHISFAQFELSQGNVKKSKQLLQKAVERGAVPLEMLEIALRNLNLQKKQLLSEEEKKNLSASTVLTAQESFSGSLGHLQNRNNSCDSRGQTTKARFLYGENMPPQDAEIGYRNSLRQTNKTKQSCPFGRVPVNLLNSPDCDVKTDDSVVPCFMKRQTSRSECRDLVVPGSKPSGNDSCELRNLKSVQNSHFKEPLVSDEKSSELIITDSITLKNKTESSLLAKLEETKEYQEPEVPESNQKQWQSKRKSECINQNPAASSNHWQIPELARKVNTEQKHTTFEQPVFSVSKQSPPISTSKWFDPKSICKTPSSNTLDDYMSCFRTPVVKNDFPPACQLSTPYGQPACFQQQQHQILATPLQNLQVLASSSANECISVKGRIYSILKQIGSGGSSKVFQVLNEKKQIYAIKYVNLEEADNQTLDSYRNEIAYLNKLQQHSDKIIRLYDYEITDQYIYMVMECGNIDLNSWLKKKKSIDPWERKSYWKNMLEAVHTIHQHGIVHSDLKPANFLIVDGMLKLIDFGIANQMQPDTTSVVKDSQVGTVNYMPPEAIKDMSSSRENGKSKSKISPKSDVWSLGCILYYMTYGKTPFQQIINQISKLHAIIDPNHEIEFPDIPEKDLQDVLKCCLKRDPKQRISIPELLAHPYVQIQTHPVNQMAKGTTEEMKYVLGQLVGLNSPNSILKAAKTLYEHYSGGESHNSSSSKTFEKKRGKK
Particulars: at 1 µM.
Take `NS(=O)(=O)c1ccc(N/N=C2\C(=O)Nc3cccc(CCc4ccncc4)c32)cc1`: the inhibition (as a rule, the change of the read-out against control, counted positive when it falls) was 38.7%.

On to `COC(=O)Nc1nc2ccc(Oc3ccc(NC(=O)Nc4cc(C(F)(F)F)ccc4F)cc3)cc2s1`, for which the inhibition came to 9.84%.

Regarding `CCn1c(-c2nonc2N)nc2cncc(C(=O)NCCNC)c21`, the inhibition was 10.5%.

For `Cc1cc(O)cc(C)c1/C=C/c1cncc(C(=O)OC(C)(C)C)c1`, the inhibition is 4.42%.

For the compound `CS(=O)(=O)CCNCc1ccc(-c2ccc3ncnc(Nc4ccc(OCc5cccc(C(F)(F)F)c5)cc4)c3c2)o1`, the inhibition was 8.3%.

Take `COC(=O)Nc1nc2cc(Oc3ccc(NC(=O)Nc4ccccc4)cc3)ccc2[nH]1`: the inhibition was 4.66%.

`O=C1Nc2ccccc2/C1=C1\CCc2cc(O)ccc21`: the inhibition was found to be 31.4%.

As to `CC1(C)CC(n2cnc(-c3ccc(F)cc3)c2-c2ccnc(N)n2)CC(C)(C)N1`, the inhibition stood at 1.53%.

As to `COc1ccc(-c2nn3ncccc3c2-c2ccnc(Nc3ccc(F)c(F)c3)n2)cc1`, the inhibition is -0.7%.

Turning to `CCS(=O)(=O)c1ccc(OC)c(Nc2ncc(-c3cccc(C(C)=O)c3)o2)c1`, the inhibition turned out to be 8.55%.

With `COc1cc(Nc2ncc(-c3ccccc3)o2)cc(OC)c1`, the inhibition turned out to be 11.9%.

As to `c1cnn2ncc(-c3ccnc(NCCCN4CCOCC4)n3)c2c1`, the inhibition was found to be 8.22%.

Take `Cc1c2ccc(N(C)c3ccnc(Nc4cccc(S(N)(=O)=O)c4)n3)cc2nn1C`: the inhibition is 29.9%.

Consider `CS(=O)(=O)Nc1ccc(-c2cc(-c3ccccc3)cc(C(N)=O)c2N)cc1`, for which the inhibition stood at 3.01%.

`O=C(O[C@H]1CN[C@H](C#Cc2cc3ncnc(Nc4ccc5c(cnn5Cc5ccccc5)c4)c3s2)C1)N1CCOCC1`: the inhibition worked out at 6.25%.

Consider `Nc1nonc1-c1nc2cnccc2n1C1CC1`, for which the inhibition was 5.15% and -6.34%.
